Assay results reported in PubChem BioAssay AID1981 (Southern Research Specialized Biocontainment Screening …, 2009).
Out of some 2,200 compounds screened, about 480 (22%) were called active. No rule for the calls is given here. The list is a sample of the results. Entries with a potency or affinity are not part of this list.

assay: S. Typhimurium GFP fluorescence dose response in modified counterscreen for PhoP regulon inhibitor project (AID 1981); settings: 4 h; series mostly up to 150 µM

| Compound | outcome |
| --- | --- |
| CSc1ccc(C(=O)/C=C/c2ccc(N)cc2)cc1 | inactive |
| O=C(O)C1CCCN1S(=O)(=O)c1ccc2[nH]c(=O)c(=O)[nH]c2c1 (configuration not stated) | inactive |
| Cc1cc(C)c(C#N)c(SCc2cn3ccccc3n2)n1 | inactive |
| CCS(=O)(=O)Nc1cc(C(=O)OC)ccc1C(=O)OC | inactive |
| Cc1ccc(-n2nnnc2SCC(=O)Nc2ncc(Cc3ccccc3Cl)s2)cc1 | inactive |
| CCOc1cc(CNn2cnnc2)ccc1OCC(=O)NC1CCCCC1 | inactive |
| CCN(CCO)Cc1csc2ccccc12 | inactive |
| CCOc1ccccc1OCC(=O)Nc1ccc(S(=O)(=O)Nc2nc(C)cc(C)n2)cc1 | inactive |
| CCOCCCNC(=S)Nc1cc(C)cc(C)c1 | inactive |
| COc1cccc(-c2nc(-c3ccc(Br)o3)no2)c1 | inactive |
| CCN(CC)c1ccc(/C=C(\C#N)C(=O)NCc2ccco2)cc1 | inactive |
| Cc1ccc(NC(=S)NCCc2ccccc2)c(C)c1 | inactive |
| CCc1cccc(NC(=O)CCCSc2nc3ccccc3[nH]2)c1 | inactive |
| Cc1cc(C)cc(-n2c(C)cc(C=C(C#N)C#N)c2C)c1 | inactive |
| CCC(=O)c1ccc(OCC(O)CNCc2ccc(F)cc2)cc1 (configuration not stated) | inactive |
| CCCc1cnc(NCCNCC(O)COc2ccc(Cl)c(Cl)c2)nc1 (configuration not stated) | inactive |
| CC(=O)Nc1ccc(NS(=O)(=O)c2ccc3c(c2)n(C)c(=O)n3C)cc1 | inactive |
| Cc1ccc(NC(NC(=O)c2ccccn2)C(Cl)(Cl)Cl)cc1 (configuration not stated) | inactive |
| O=C(NCc1ccco1)c1cccc(Nc2nc3ccc(Br)cc3[nH]2)c1 | inactive |
| COc1ccc(/C=N/NC(=O)c2ccc3c(c2)OCCO3)cc1[N+](=O)[O-] | inactive |
| O=C(NC(=S)N1CCN(c2c(Cl)cccc2[N+](=O)[O-])CC1)c1cccs1 | inactive |
| Cc1ccc(C(=O)N/N=C/c2ccc([N+](=O)[O-])s2)cc1 | inactive |
| O=C(Nc1cnn(Cc2ccc(F)cc2)c1)c1cnccn1 | inactive |
| Cc1ccccc1-n1nnnc1Sc1nnnn1-c1ccccc1 | inactive |

| Compound | outcome |
| --- | --- |
| O=C1c2ccccc2C(=O)N1CCc1csc(-c2cccc(Cl)c2)n1 | inactive |
| O=C(COC(=O)/C=C/c1ccco1)Nc1cccc([N+](=O)[O-])c1 | inactive |
| CCOc1ccc2c(c1)nc(SCC(=O)c1ccc(Br)s1)n2C | inactive |
| CC(=O)Nc1c(O)nc(SCC(=O)N2CCN(c3ccc(F)cc3)CC2)[nH]c1=O | inactive |
| Cc1c(Cl)cccc1NC(=O)CSCC(N)=O | inactive |
| CSCC[C@H](NC(=O)Nc1ccc(C)cc1)C(=O)O | inactive |
| N#Cc1c(N)nc(SCC(=O)NC2CCCCC2)c(C#N)c1-c1ccc(Cl)cc1 | inactive |
| N=c1c2c(n(Cc3ccc(Br)cc3)c3c1CCC3)CCCC2 | inactive |
| CCCCn1c(=N)n(CC(=O)C(C)(C)C)c2ccccc21 | inactive |
| CCCCCCCCn1c2c(c(=N)c3c1CCC3)CCCC2 | inactive |
| CCCCn1c(NCCO)nc2ccccc21 | inactive |
| CCCCC1CCC(C(=O)Nc2ccccc2)CC1 (configuration not stated) | inactive |
| COC(=O)C(C)N1C(=O)S/C(=C\c2cc(C)n(-c3ccccn3)c2C)C1=O (configuration not stated) | inactive |
| Cc1ccc2nc(-c3ccc(Br)o3)oc(=O)c2c1 | inactive |
| O=C1N=c2ccccc2=C1c1[nH]c(=S)[nH]c1O | inactive |
| O=C1c2ccccc2-c2onc3ccc(NCc4ccco4)c1c23 | inactive |
| CCn1c(=N)n(CC(O)c2ccccc2)c2ccccc21 (configuration not stated) | inactive |
| Cc1ccc(/C=C/c2ccc(=O)n(Cc3ccccc3Cl)n2)cc1 | inactive |
| [O-]/[N+](=C\c1ccncc1)c1ccccc1 | inactive |
| CCCn1c(NCCO)nc2ccccc21 | inactive |
| c1csc(C2Nc3cccc4cccc(c34)N2)c1 | inactive |
| Brc1ccc(NC2=Nc3ccccc3CC2)cc1 | inactive |
| O=C(Nc1cnn(Cc2ccc(Cl)cc2Cl)c1)c1noc2c1CCCC2 | inactive |
| Cc1cccc(-n2c(SCC(N)=O)nc3c(c2=O)C2(CCCC2)Cc2ccccc2-3)c1 | inactive |

| Compound | outcome |
| --- | --- |
| COC(=O)c1sccc1NC(=O)c1csc2c1CCCC2 | inactive |
| CC(C)Cc1oc(C(=O)O)cc1CN1CCOCC1 | inactive |
| Oc1ccccc1CN1CCCN(Cc2ccccc2O)C1 | inactive |
| COc1ccc(NC(=O)CN2CCCCC2)c([N+](=O)[O-])c1 | inactive |
| Cc1ccc(Oc2ccc3c(c2)C(=O)N(c2ccc(S(=O)(=O)Nc4nccs4)cc2)C3=O)cc1 | inactive |
| COc1cc(OC)cc(C(=O)N[C@H](C(=O)OCC(=O)Nc2ccc(C(N)=O)cc2)C(C)C)c1 | inactive |
| COc1ccccc1-n1c(SCc2cc(=O)oc3cc(O)ccc23)nc2ccccc2c1=O | inactive |
| COc1cccc(C2C3=C(Nc4[nH]n(-c5ccccc5)c(=O)c42)c2ccccc2C3=O)c1 (configuration not stated) | inactive |
| CC(C)Oc1cccc(C(=O)NC(=S)Nc2ccccc2)c1 | inactive |
| CC(CO)(CO)NCc1ccc(-c2ccccc2)cc1 | inactive |
| Cc1cc(C(=O)NCc2ccco2)no1 | inactive |
| Cc1cc(SCC(N)=O)nc(SCC(=O)c2ccccc2)n1 | inactive |
| COc1ccccc1NS(=O)(=O)c1cccc(C(=O)N/N=C/c2c(C)nn(-c3ccccc3)c2N2CCCC2)c1 | inactive |
| CCC(C)n1c(O)c(C(c2ccccn2)c2c(O)n(C(C)CC)c(=S)[nH]c2=O)c(=O)[nH]c1=S (configuration not stated) | inactive |
| Cn1c(=O)c(=O)n(C)c2cc(S(=O)(=O)Nc3ccc4c(c3)OCCO4)ccc21 | inactive |
| Cc1ccc(N(CC(=O)Nc2cccc(C)c2)S(=O)(=O)c2cccc3nonc23)cc1 | inactive |
| Nc1cc(N2CCCCC2)c(Cl)cc1[N+](=O)[O-] | inactive |
| CCOc1ccc(-c2noc(CCCC(N)=O)n2)cc1OC | inactive |
| CCOc1ccc(/C=C/C(=O)Nc2ccc(OC)cc2[N+](=O)[O-])cc1 | inactive |
| Nc1ccc(N(c2ccccc2)c2ccc(N)cc2)cc1 | inactive |
| Cc1ccccc1C(=O)N(C)Cc1ccccc1 | inactive |
| CCC(CC)c1nnc(NC(=O)Oc2ccccc2)s1 | inactive |
| CCOCc1nnc(NC(=O)COC)s1 | inactive |
| Cc1cc(C=O)c(C)n1-c1ccc(Oc2ccc([N+](=O)[O-])cn2)cc1 | inactive |

| Compound | outcome |
| --- | --- |
| CCCn1nnc(NC(=O)c2ccc(Br)o2)n1 | inactive |
| c1ccc2c(CCNCc3ccc4c(c3)OCO4)c[nH]c2c1 | inactive |
| Brc1cccc(CNCc2cccs2)c1 | inactive |
| COc1cc(CNCc2cccs2)cc(Br)c1OC | inactive |
| COc1ccccc1CNc1nc2nc(C)c(C)c(=O)n2[nH]1 | inactive |
| COc1ccc(CCNC(=S)Nc2cccc3ccccc23)cc1 | inactive |
| Fc1ccc(CCNCc2cccc(Cl)c2)cc1 | inactive |
| CCN(C(=O)COc1cc(=O)n(CC)c2ccccc12)c1cccc(Cl)c1 | inactive |
| CCN(CC)S(=O)(=O)c1ccc2c(c1)nc(SCC(=O)N1CCOCC1)n2-c1ccccc1OC | inactive |
| O=c1ccc2ccc(Oc3ccc([N+](=O)[O-])cc3[N+](=O)[O-])cc2o1 | inactive |
| O=C(CCN1CCc2ccccc2C1)Nc1ccccc1F | inactive |
| CCCc1nc2c(o1)CC(CC(C)SCC)CC2=O (configuration not stated) | inactive |
| COc1ccc(S(=O)(=O)Nc2ccc(F)c(F)c2)cc1Cl | inactive |
| S=C(NCc1cccnc1)Nc1ccc(Cl)c(Cl)c1 | inactive |
| CCc1cccc(C)c1NC(=S)NCc1cccn1C | inactive |
| COC(=O)C1=C(CSc2nc3ccccc3o2)NC(=O)NC1c1cc(C)ccc1C (configuration not stated) | inactive |
| CCn1c(SCc2nc3scc(-c4ccccc4)c3c(=O)[nH]2)nnc1-c1cccs1 | inactive |
| COc1ccc2c(c1)OC1=C(C(=O)CCC1)C2C1=C(O)CCCC1=O (configuration not stated) | inactive |
| O=C(NNc1nc(-c2ccccc2)cs1)c1ccccc1 | inactive |
| CC(=O)Nc1cccc(-c2csc(Nc3ccccn3)n2)c1 | inactive |
| c1ccc(CN2CCN(c3nc(-c4ccccc4)nc(-n4ccnc4)n3)CC2)cc1 | inactive |
| C#CCOc1ccc(/C=N/O)cc1Cl | inactive |
| Cc1ccc(-c2csc(=S)n2CC(=O)OCC(=O)NCc2ccco2)cc1 | inactive |
| N#Cc1ccc(C(c2nnnn2CCc2ccccc2)N2CCCCCC2)cc1 (configuration not stated) | inactive |

| Compound | outcome |
| --- | --- |
| Cc1ccc(S(=O)(=O)NNC(=O)c2ccc(O)cc2)cc1 | inactive |
| CC1(C)SC(=S)N(NC(=O)Nc2ccccc2)C1N(O)C(=O)Nc1ccccc1 (configuration not stated) | inactive |
| O=C(CCN1CCCCC1)NCC1OCCc2ccccc21 (configuration not stated) | inactive |
| S=C(Nc1cccc(Cl)c1)Nc1cccc2cnccc12 | inactive |
| CCc1nc2cc(Cl)c(Cl)cc2[nH]1 | inactive |
| Cc1cccc(N2CCN(CC(=O)Nc3nccs3)CC2)c1C | inactive |
| CCCOC(=O)Oc1ccc2c(=O)c(Oc3cc(C)cc(C)c3)coc2c1 | inactive |
| COC(=O)c1ccccc1Oc1cnc2ccccc2n1 | inactive |
| CCOC(=O)c1c(/N=C/c2ccc(O)cc2O)sc2c1CCC2 | inactive |
| Cc1cccc(Nc2ncccc2C(=O)NCc2cccs2)c1C | inactive |
| Cc1ccccc1NC(=O)c1sc2nc3c(c(-c4ccco4)c2c1N)CCC3 | inactive |
| O=C(Nc1nc2cc3c(cc2s1)OCO3)C1=COCCO1 | inactive |
| N#Cc1c(NC(=O)c2cnccn2)sc2c1CCCC2 | inactive |
| COc1ccc(/C=C/C(=O)NC(=S)NNC(=O)c2cnccn2)cc1 | inactive |
| COc1ccc(N2CCN(C(=O)CN(c3cccc(Br)c3)S(C)(=O)=O)CC2)cc1 | inactive |
| NC(=O)CCc1c[nH]c2ccccc12 | inactive |
| O=C(Nc1ccc(S(=O)(=O)N2CCCC2)cc1)c1ccc(CN2CCc3ccccc3C2)cc1 | inactive |
| O=C(CCCOc1ccccc1)N1CCCc2ccccc21 | inactive |
| O=C(CN1CCN(Cc2ccccc2)CC1)c1c[nH]c2ccccc12 | inactive |
| CCc1nc(SCC(=O)N2CCCc3ccccc32)c2oc3ccccc3c2n1 | inactive |
| Cc1ccc2c(c1)[nH]c1c(N3CCN(Cc4ccccc4)CC3)ncnc12 | inactive |
